Assay outcomes (PubChem)
Only some compounds are listed: those with a hit (about 2.2% of all), similar ones and a draw of the others.
KLF5 inhibitor: KLF5 expression inhibitors, primary screen, DLD-1 cells, luminescence; DLD-1 KLF5 promoter-luciferase reporter; inhibition, % at 5 µM; actives 0.23% (n = 290,000); AID 1700, 2009;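 active means inhibition above a per-plate limit of that plate's mean compound inhibition plus 3 SD, cut at about 60% in these data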;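 further: 0% = DMSO wells and 100% = LY294002 at 200 µM; higher means less KLF5 promoter-driven luciferase light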
IEC-6 tox: cytotoxicity in IEC-6 intestinal epithelial cells, primary screen, cytotoxicity control for KLF5 inhibitor project, cell-based, luminescence; actives 0.78% (n = 290,000); AID 1825, 2009; IEC-6 cytotoxicity, luminescence viability; inhibition, % at 5 µM; in the data active means inhibition above about 22%;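 further: 0% = plate median of test compound wells and 100% = cytotoxic reference compound wells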
APP 5UTR inh: inhibitors of APP translation via 5'UTR reporter, primary screen, APP 5'UTR luciferase, SH-SY5Y cells. SH-SY5Y APP 5'UTR-luciferase reporter, luminescence. inhibition, % at 2 µM. actives 0.82% (n = 190,000). AID 1285, 2008;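 active means inhibition above a set limit, derived from the sample mean plus 3 SD, cut at about 45% in these data; inconclusive means one replicate passes the limit while the other fails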
aSyn UTR inh: MLPCN primary screen, SNCA 5' untranslated region. alpha-synuclein 5'UTR reporter, inhibitor activity. inhibition, % (tested at 7.5 µM). actives 0.82% (n = 300,000). AID 1813, 2009; in the data active means inhibition above about 60%; inconclusive means no clear call, values can overlap the other calls;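 further: H4 neuroglioblastoma cells stably carrying SNCA 5'UTR luciferase fusion; 0% = DMSO wells and 100% = positive control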
Ba/F3 V617F tox: reduced viability of JAK2V617F-dependent Ba/F3 cells, primary screen, JAK2V617F inhibitor project, cell-based, Ba/F3 EpoR-JAK2V617F, luminescence | actives 1.1% (n = 220,000) | inhibition, % at 5.6 µM | ATP luminescence;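 active means inhibition above the campaign mean plus 3 SD over all tested compounds, cut at about 24% in these data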;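 further: cytokine-independent growth of Ba/F3 cells driven by EpoR plus mutant JAK2; 0% = DMSO-treated cells and 100% = JAK inhibitor I control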
BaF3 parental: parental Ba/F3 cell viability inhibition, counter-screen for JAK2V617F inhibitor project, murine pro-B, CellTiter-Glo luminescence; inhibition, % at 5.6 µM; actives 1.1% (n = 220,000); CellTiter-Glo ATP luminescence; AID 1486, 2009;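 active means inhibition above a per-campaign cutoff, the mean inhibition of all tested compounds plus 3 SD, cut at about 27% in these data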;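 further: 0% = DMSO wells and 100% = JAK Inhibitor I control wells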
An asterisk follows results filed as active; ? = inconclusive; . = not tested or not shown.

SMILES	KLF5 inhibitor	IEC-6 tox	APP 5UTR inh	aSyn UTR inh	Ba/F3 V617F tox	BaF3 parental
CCOC(=O)c1c(C)[nH]c(C(=O)OCC(=O)Nc2cc(C)ccc2OC)c1C	-3.6	1.2	-14.4	7.7	-4.8	0.0
CCC(=O)c1cn(CC(=O)OC)c2ccccc12	-27.8	-5.3	68.0*	-18.5	-2.7	2.2
CCCCCCCCOC(=O)C[N+](C)(C)C/C=C(/C)Cl	-19.0	-4.1	-12.9	-14.5	31.5*	52.9*
CCOc1ccccc1NC(=O)C1CCCN(S(=O)(=O)c2c(C)[nH]c(=O)[nH]c2=O)C1 (configuration not stated)	-0.8	0.8	45.4*	-10.6	4.2	6.0
CCOC(=O)CS(=O)(=O)c1nc(-c2ccccc2)cc(C(F)(F)F)n1	7.8	27.8*	56.9*	-20.5	78.6*	10.3
CC1CCCN(S(=O)(=O)c2ccc(NC(=O)CNC3CCCC3)cc2)C1 (configuration not stated)	-7.4	3.4	.	0.9	.	.
N=c1c2c(n(Cc3cccc(Cl)c3)c3c1CCC3)CCCC2	28.0	6.5	0.5	?	71.8*	61.0*
CCCCNc1nc2sc3c(c2c(=O)n1-c1cccc(Cl)c1)CCN(C)C3	-18.6	-2.8	.	.	80.3*	68.2*
Cc1nnc(-c2ccccc2)c(=O)n1/N=C/c1c(O)ccc2ccccc12	29.5	-1.9	60.9*	83.1*	2.2	6.0
CCC(=O)NC(c1cccs1)c1cc(Cl)c2cccnc2c1O (configuration not stated)	7.2	14.3	60.9*	86.2*	4.0	4.4
Cc1cc(C(=O)N/N=C/c2cc(Br)cc(Br)c2OC(=O)c2cccc(F)c2)n[nH]1	-5.4	12.3	35.5	70.0*	-0.5	4.2
O=C(CCc1ccccc1)NCCS(=O)(=O)N1CCN(c2ccccc2)CC1	.	.	.	-10.3	.	.
COc1ccc(-c2c[n+](CC(=O)OC3CC(C)CCC3C(C)C)c3n2CCC3)cc1 (configuration not stated)	22.1	12.8	1.5	-19.9	99.2*	81.5*
COc1cc(/C=N/NC(N)=S)ccc1OC(=O)c1ccc(C)cc1	-30.1	-1.8	-6.4	-33.9	-1.3	1.9
CCn1nc(C)c(CN2CCCCC2C(=O)Nc2ccc(Oc3cccnc3)cc2)c1C (configuration not stated)	-22.9	-6.0	.	13.0	.	.
S=C(N/N=C/c1ccc2ncccc2c1)Nc1ccccc1	-37.7	2.5	-1.4	108.0*	-2.8	0.1
COc1ccc(N2CCN(c3ncnc4c3[nH]c3ccccc34)CC2)cc1	-56.0	1.3	.	1.4	-1.9	5.6
CC(C(=O)Nc1cccc(S(=O)(=O)N2CCOCC2)c1)N1CCN(C/C=C/c2ccccc2)CC1 (configuration not stated)	-14.8	-6.7	-2.4	23.9	27.7*	30.3*
O=C1CCC(=O)N1CC(=O)N1CCCc2ccccc21	0.0	-2.4	.	0.0	.	.
O=S(=O)(c1ccc(Br)cc1)c1nc(-c2ccccc2)oc1NCCN1CCOCC1	-19.8	-3.0	.	-22.7	.	.
CC(C)c1ccccc1NC(=O)c1ccc2ncsc2c1	6.4	-3.6	.	-43.7	.	.
COc1cccc(OCCNC(=O)c2cccc(OC)c2)c1	-20.4	7.8	45.0*	21.1	-5.6	0.6
Cc1ccc(C(=O)CSc2nc3ccccc3c(=O)[nH]2)cc1C	-10.1	21.3	-24.5	-6.6	-1.9	0.9
COC(=O)C1=C(c2ccc(OC)cc2)OC(=O)C1(C)C	-19.4	6.1	.	-7.7	.	.
COc1ccc(-n2ncc(N(C)n3cccc3)c(Cl)c2=O)cc1	-158.4	-1.9	-133.1	.	0.6	2.4
SMILES	KLF5 inhibitor	IEC-6 tox	APP 5UTR inh	aSyn UTR inh	Ba/F3 V617F tox	BaF3 parental
CCOc1ccc(NC(=S)Nc2ccc(OC(F)(F)F)cc2)cc1	7.2	-0.7	.	5.3	62.9*	50.7*
CN(C)CCCNC(=S)NCC(c1ccc(Cl)cc1Cl)c1c[nH]c2ccccc12 (configuration not stated)	-36.7	10.1	.	110.6*	.	.
Cn1c(-c2ccc3c(c2)OCO3)cnc1NCc1cccc(O)c1	-15.4	-1.2	-32.5	-46.7	3.1	90.4*
CCN(CC)S(=O)(=O)c1ccc(N2CCOCC2)c(NC(=O)c2cccc3ccccc23)c1	-6.1	0.2	-4.8	0.9	-1.4	1.6
Cc1ccccc1OCCn1cnc2c(N)ncnc21	-23.7	7.7	-2.2	-40.0	56.7*	32.7*
Cc1cc(SCC(=O)N/N=C/c2ccccc2C(=O)O)c(C)cc1Br	-18.6	-7.5	.	4.9	.	.
O=C(O)CCC(=O)NNc1nc2ccccc2nc1-c1ccccc1	-49.5	0.2	-7.8	-30.8	0.8	90.0*
O=C(Nc1ncc(Cc2ccccc2)s1)c1cccs1	-172.0	3.3	-193.6	21.1	1.3	11.9
CCOc1ccc(C(=O)Nc2nnc(SCC(=O)NCC3CCCO3)s2)cc1 (configuration not stated)	19.0	3.2	.	75.9*	.	.
O=C(Nc1nc2ccc(F)cc2s1)C1=COCCO1	.	.	.	57.3	.	.
COc1ccc(C)cc1N=Nc1ccc(O)c2ncccc12	5.5	-0.4	67.5*	67.6*	-0.3	1.3
CC1Cc2ccccc2N1c1ncnc(N)c1[N+](=O)[O-] (configuration not stated)	30.2	-0.8	48.2*	68.7*	-3.9	-7.0
CCOc1nc(-c2ccccc2)c2cc(Br)ccc2n1	3.4	0.3	.	40.5	.	.
CN1/C(=C/C(=S)NC(=O)C2(C)CC2(Cl)Cl)C(C)(C)c2ccccc21 (configuration not stated)	-20.2	-8.6	-34.6	0.7	20.3	57.8*
COC(=O)CCC(=O)NC(=S)Nc1sc(C)c(C)c1C(N)=O	57.9	40.5*	93.9*	89.5*	75.0*	71.3*
COc1ccc(-c2cc3c(=O)n(CC(=O)NCCCN4CCC(Cc5ccccc5)CC4)ncn3n2)cc1	58.4	17.9	.	96.4*	.	.
CCC1S/C(=C(\C#N)C(=O)NCc2ccco2)N(c2ccc(Br)cc2)C1=O (configuration not stated)	-18.4	1.5	.	-2.3	-0.9	5.2
Cc1ccc(/C=C2\SC(=S)N(CC(=O)Nc3cccnc3)C2=O)cc1	1.9	-2.8	-7.6	17.1	0.1	8.0
Nc1cccc2nc3ccccc3cc12	56.0	21.7	.	100.6*	41.3*	29.0*
N/C(=N\OC(=O)c1ccc(Cl)cc1)c1ccccn1	55.7	9.0	-185.4	62.5*	7.1	9.2
O=C(/C=C/c1cccc([N+](=O)[O-])c1)c1ccc([N+](=O)[O-])o1	.	.	.	70.6*	.	.
CCOC(=O)N1CCN(CC(=O)Nc2sccc2C#N)CC1	-4.3	-4.7	-0.7	17.4	-2.7	2.5
CN1/C(=C\C(=S)Nc2ccccc2)C(C)(C)c2ccccc21	-8.4	3.3	10.9	-53.2	43.4*	46.4*
